Inhibition data for 97 molecules are collected here from PubChem BioAssay AID777 (Sanford-Burnham Center for Chemical Genomics, 2007).

By inhibition is commonly meant the drop in the measured response relative to a control, in per cent.

Among all 96,000 compounds or so, about 19,000 (20%) were called active.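 The calls were made as follows: active = blocking of liver enzyme CYP2C9 beyond about 50% at 5 µM (limit read from the data); inactive = the rest.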 A selection follows.

Cytochrome P450 2C9 (Homo sapiens), sequence (P11712 whole entry, looked up): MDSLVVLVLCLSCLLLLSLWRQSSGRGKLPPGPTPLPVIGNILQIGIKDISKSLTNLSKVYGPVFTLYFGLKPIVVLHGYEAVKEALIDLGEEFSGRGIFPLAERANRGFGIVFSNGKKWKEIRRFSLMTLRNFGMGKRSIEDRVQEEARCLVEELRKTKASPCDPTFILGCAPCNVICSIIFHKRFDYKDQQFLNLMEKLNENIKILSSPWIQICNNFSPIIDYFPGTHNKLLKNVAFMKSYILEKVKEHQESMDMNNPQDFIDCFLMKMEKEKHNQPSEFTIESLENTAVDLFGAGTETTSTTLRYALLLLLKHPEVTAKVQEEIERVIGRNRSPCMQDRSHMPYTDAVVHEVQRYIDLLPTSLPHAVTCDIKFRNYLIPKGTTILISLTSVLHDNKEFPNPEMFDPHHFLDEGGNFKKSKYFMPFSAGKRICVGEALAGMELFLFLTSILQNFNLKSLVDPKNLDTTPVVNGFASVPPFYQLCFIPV

This test addresses Cytochrome P450 2C9 (Homo sapiens) (UniProt P11712). Description: blockers of cytochrome P450 2C9 activity – biochemical, luminescence, ADME assay, primary screen (AID 777). To be noted: CYP2C9 Supersomes, luciferin-H conversion, at 5 µM, stronger effect = higher value.
For `COc1ccc(-c2nc(-c3ccccc3)no2)c(OC)c1`, the inhibition was -7% (inactive).
Then `Cc1nc(NC(=O)C23CCC(C)(C(=O)O2)C3(C)C)sc1C` (configuration not stated), with -3.9% (inactive); and `COC(=O)CCSc1nccn1Cc1ccccc1`, with 10.8% (inactive); and `CC(C)(C)c1cc2cccnc2n1Cc1cccc(F)c1`, with 6.5% (inactive).
In the case of `CCOC(=O)N1CCN(C(=O)CN(C2CCCCC2)S(C)(=O)=O)CC1`, the inhibition was 0.7% (inactive).
On to `Nc1nc(Br)c2ccccc2c1-c1ccc(F)cc1`, for which the inhibition is 2.2% (inactive).
Consider `CC(Cc1cccs1)NC(=O)NC1CCCCC1` (configuration not stated), for which the inhibition is 12.2% (inactive).
As to `CCN1CCN(C(=O)CN(C)S(=O)(=O)c2ccc(OC)cc2)CC1`, the inhibition was -20.1% (inactive).
Then `COc1ccc(C2C(C#N)=C(N)Oc3cc(N)ccc32)cc1OC` (configuration not stated), with 85.7% (active); and `O=c1oc2c(CN3CCCCC3)c(O)ccc2c2c1CCCCC2`, with -13.6% (inactive).
In the case of `COCC(=O)Nc1ccc(Br)cc1` it was -12.9% (inactive).
Consider `CC(c1ccco1)N(C(=O)COc1ccccc1[N+](=O)[O-])c1ccccn1` (configuration not stated), for which the inhibition was 8.1% (inactive).
Take `O=C(CSc1nc(-c2ccco2)cc(C(F)(F)F)n1)N1CCc2ccccc2C1`: the inhibition is 45.8% (inactive).
For `COc1ccc(N2C(=O)CCC(C(=O)N(C)C3CCCCC3)C2c2ccc(OC)c(OC)c2)cc1` (configuration not stated), the inhibition was 10.7% (inactive).
In the case of `CC(=O)c1sc(NC(=O)c2ccc(C)cc2)nc1C` it was 6.9% (inactive).
For `CCOc1ccc(NC(=O)N(CCC(C)C)C(C)c2ccco2)cc1` (configuration not stated), the inhibition is 43.6% (inactive).
In the case of `O=C(NCc1ccco1)C1CCCN(S(=O)(=O)c2cnc[nH]2)C1` (configuration not stated) it was 27.3% (inactive).
In the case of `O=C(Nc1ccccc1N1CCCCC1)c1ccc2nccnc2c1` it was 28.1% (inactive); in that of `COc1ccc2oc(=O)c(C(=O)N3CCN(c4ccccc4F)CC3)cc2c1`, 28.7% (inactive); in that of `O=C(CSC1=Nc2ccccc2C2=NC(CC(=O)NCc3ccco3)C(=O)N12)NCc1ccco1` (configuration not stated), 65.1% (active).
With `Cc1cccc(NC(=O)CSC(N)=O)c1C`, the inhibition was 7.1% (inactive).
With `COC(=O)Cn1c2ccc(C)cc2c2nc(C)sc21`, the inhibition was 22.4% (inactive).
On to `Cc1cc(=O)[nH]c(SCC(N)=O)c1C#N`, for which the inhibition was 1.6% (inactive).
Then `CCOC(=O)CSc1nnc(CNC(=O)c2cccs2)n1-c1ccccc1`, with -10.4% (inactive); and `CCOC(=O)c1cc2c(ccn2C)n1CC(=O)N1CCC(C)CC1`, with 29.1% (inactive); and `COc1ccc(CCNS(=O)(=O)c2ccc(C(=O)NCc3ccco3)cc2)cc1OC`, with 71.8% (active).
In the case of `C=CCNc1ncnc2ccc(Br)cc12` it was -10.3% (inactive); in that of `CCCCN(CC)CCCNC(=O)CS(=O)(=O)Cc1nc(-c2cccc(OC)c2)oc1C`, -5.6% (inactive); in that of `Oc1ccc(/C=N/NC2=NCCCCC2)c(O)c1`, -17.7% (inactive).
Then `O=C1CC(Sc2ncn[nH]2)C(=O)N1c1ccccc1` (configuration not stated), with -21.9% (inactive).
For `Cc1ccc(-c2nc(C)sc2CC(=O)O)cc1`, the inhibition was 5.6% (inactive).
Then `CCNC(=O)CCc1nc(-c2ccc(C(C)(C)C)cc2)no1`, with -11.4% (inactive); and `C=CCn1c(-c2ccc3[nH]c(C)c(C)c3c2)n[nH]c1=S`, with 31.1% (inactive); and `COC(=O)c1ccc(CSc2ccc3nnc(-c4ccccc4)n3n2)o1`, with 96.2% (active).
In the case of `CCn1c(SCC(=O)Nc2nccs2)nnc1-c1ccncc1` it was 28% (inactive); in that of `O=C(Nc1cccc(OCC(=O)N2CCOCC2)c1)C1CCCCC1`, -6.8% (inactive).
`O=S(=O)(Cc1cc(Sc2ccccc2)nc(-c2ccccc2)n1)c1ccccc1`: the inhibition was 52.5% (active).
In the case of `O=C(CSc1nc(C2CC2)nc2ccccc12)Nc1ccc2c(c1)OCCO2` it was 40.1% (inactive); in that of `Cc1cc(NC(=O)CN2CCC(O)(c3cccc(F)c3)CC2)no1`, 23.3% (inactive).
In the case of `FC(F)(F)c1ccc2nnc(-c3c(Cl)cccc3Cl)n2c1`, the inhibition is 25.7% (inactive).
Then `COC(=O)CNC(=O)c1ccccc1F`, with -2.7% (inactive); and `CC1=CC(C)(C)Nc2ccc(OC(=O)CN3C(=O)C4CCCCC4C3=O)cc21` (configuration not stated), with 10.9% (inactive); and `CN1c2ccccc2-c2nc3ccccc3n2C1c1ccco1` (configuration not stated), with 45.9% (inactive).
Then `Cn1c(=O)c2c(nc(SCC(=O)Nc3ccccc3N3CCCCC3)n2C)n(C)c1=O`, with 93.9% (active); and `COc1ccc(C(=O)N(CCN2CCOCC2)CC(=O)NC2CCCC2)cc1OC`, with -13.4% (inactive).
As for `COC(=O)C(CC(=O)Nc1cc(C)ccc1C)Nc1ccccc1OC` (configuration not stated), the inhibition was 7.7% (inactive).
In the case of `CCCCC(=O)N1CC2(C)CN(C(=O)CCCC)CC(C)(C1)C2=O` it was -4% (inactive); in that of `CN1OC(COC(=O)c2ccc(Cl)cc2)CC1c1ccccc1` (configuration not stated), 37.4% (inactive); in that of `O=C1N(Cc2ccc3c(c2)OCO3)c2ccccc2C1(O)c1c[nH]c2ccccc12` (configuration not stated), 79.7% (active).
With `COc1ccccc1N1CCN(C(=O)c2cn(-c3ccccc3)nc2-c2cccnc2)CC1`, the inhibition was 92% (active).
In the case of `CCC(=O)NC(Nc1cc(C)ccn1)(C(F)(F)F)C(F)(F)F` it was 23.8% (inactive).
Then `O=C(c1ccc(-n2cnnn2)cc1)N1CCN(C(c2ccccc2)c2ccccc2)CC1`, with 83.4% (active); and `Cc1cc(NC(=O)COn2nnc3ccccc32)no1`, with 24.9% (inactive).
Regarding `C[N+](C)(C)CCNC(=O)c1c(O)c2c([nH]c1=O)CCCC2`, the inhibition was 6.6% (inactive).
With `N#Cc1nc(COc2ccc(-c3ccccc3)cc2)oc1NCc1cccnc1`, the inhibition is 70.7% (active).
Then `Cc1nc2c(-c3ccc(F)cc3)c(C)nn2c(C)c1CCC(=O)N1CCN(c2ccccn2)CC1`, with 13.1% (inactive).
In the case of `COc1ccccc1CNC(=O)C1CCN(S(C)(=O)=O)CC1`, the inhibition is -17.1% (inactive).
Then `CCc1nnc(NC(=O)c2ccc(S(=O)(=O)NC3CCCCC3)cc2)s1`, with 20.2% (inactive); and `COC(=O)C1=C(C)NC(=O)NC1/C=C/c1ccccc1` (configuration not stated), with -0.6% (inactive); and `CC(=O)Nc1ccn(Cc2c(F)cccc2Cl)n1`, with 6.2% (inactive).
Then `NC(=O)N1CCCC1C(=O)Nc1ccc(Cl)c(Cl)c1` (configuration not stated), with 14.9% (inactive); and `Cc1ccc(OCC(=O)N/N=C/c2ccncc2)cc1`, with 86.7% (active); and `COc1ccccc1C1=Nc2cccc3cccc(c23)N1`, with 24% (inactive).
`COc1ccc(C(=O)c2oc3ccc(Br)cc3c2NC(C)=O)cc1`: the inhibition was 1.7% (inactive).
In the case of `COC(=O)c1ccc(NC(=O)C(C)N2C(=O)c3ccccc3C2=O)cc1` (configuration not stated), the inhibition is 26.7% (inactive).
Regarding `COc1ccccc1-n1cnc2cc(NS(=O)(=O)c3ccccc3)ccc21`, the inhibition is 82.5% (active).
Consider `CCOc1ccc(NC(=O)CCC(=O)n2nc(C)cc2C)cc1`, for which the inhibition is 5.6% (inactive).
Then `Cc1ccc(Cn2ccc(NC(=O)c3cc(C(C)C)on3)n2)cc1`, with 97.5% (active); and `CCN(CC)C(=O)CSc1nnc(-c2cnccn2)n1-c1ccc(C)cc1`, with 8.8% (inactive); and `COc1ccc(-c2nnn(CC(=O)N(CCO)C(C(=O)NC3CCCC3)c3ccc(F)cc3)n2)cc1` (configuration not stated), with -3.9% (inactive).
For `COC(=O)[C@@H](NC(=O)NCc1cccc(OC)c1)C(C)C`, the inhibition is -12.5% (inactive).
Then `Cc1[nH]n(-c2cccc(Cl)c2)c(=O)c1/C=N/n1c(C)nc2ccccc2c1=O`, with 70.7% (active).
Then `CSc1cccc(NC(=O)C2CCCN2S(=O)(=O)c2ccc3c(c2)CCC(=O)N3)c1` (configuration not stated), with 81.6% (active); and `Cc1ccc(S(=O)(=O)Nc2ccccc2CNc2c(C)n(C)n(-c3ccccc3)c2=O)cc1`, with 83.9% (active).
With `Cc1ccc(N2C(=O)C(Cc3ccccc3)NC2=S)cc1` (configuration not stated), the inhibition is 78.4% (active).
`Cc1cc(C)c(C#N)c(SCc2ccc3c(c2)OCO3)n1`: the inhibition was 90.5% (active).
With `CC1CC(C)CN(CC(=O)N2c3ccccc3CCc3ccccc32)C1` (configuration not stated), the inhibition is -3.1% (inactive).
For `COc1ccc(-c2nc(CCNC(=O)c3ccc(Br)o3)cs2)cc1`, the inhibition was 62.2% (active).
`Cc1c2cnn(-c3ccccc3)c(=O)c2c(C)n1CCCC(=O)N1CCN(C)CC1`: the inhibition was -0.9% (inactive).
Consider `Cc1cc2nc(-c3ccc(NC(=O)c4cccnc4)cc3)oc2cc1C`, for which the inhibition was 7.6% (inactive).
Then `OC(COc1cccc2ccccc12)CN1CCN(c2ccccn2)CC1` (configuration not stated), with 19.3% (inactive).
In the case of `Cc1ccc(-c2ccc(=O)n(CC(=O)NCCCN3CCCCC3)n2)cc1`, the inhibition is 14% (inactive).
As to `O=C(c1cccc(S(=O)(=O)N2CCOCC2)c1)N1CCOCC1`, the inhibition was -6.1% (inactive).
Then `Cc1ccc(S(=O)(=O)N2CCN(S(=O)(=O)N3CCOCC3)CC2)cc1`, with -55.7% (inactive); and `Cc1cccc(C)c1NC(=O)CCS(=O)(=O)c1cccc2nsnc12`, with -1% (inactive).
In the case of `CCOC(=O)N1CCN(C(=O)C2CCN(S(C)(=O)=O)CC2)CC1`, the inhibition is -10.2% (inactive).
Then `COCCN1C(=O)c2oc3c(C)cc(C)cc3c(=O)c2C1c1cccc(O)c1` (configuration not stated), with 98.6% (active); and `CC(C)Cn1cnc2c1c(=O)n(CC(O)c1ccccc1)c(=O)n2CC(C)C` (configuration not stated), with -5.7% (inactive); and `C=CCn1c(=N)n(CC(O)COc2ccc(OC)cc2)c2ccccc21` (configuration not stated), with -0.2% (inactive).
In the case of `CCn1c(SCCC(C)C)nnc1-c1c[nH]c2ccccc12` it was 1.7% (inactive); in that of `COc1ccc(N2CC(C)Cn3c2nc2c3c(=O)n(Cc3ccccc3F)c(=O)n2C)c(OC)c1` (configuration not stated), -4.7% (inactive).
For the molecule `Nn1c(Cc2cccc3ccccc23)nnc1SCC(=O)N1CC(=O)Nc2ccccc21`, the inhibition was -64.6% (inactive).
For `O=C(CN1CCCCCC1)Nc1ccc(Br)cc1Br`, the inhibition is 16.5% (inactive).
With `N#C/C(=C(/O)COc1cccc2ccccc12)c1nc2ccccc2[nH]1`, the inhibition was -6.1% (inactive).
For `COc1ccc(C2CC(=O)n3c(nc4ccccc43)S2)cc1OC` (configuration not stated), the inhibition is 14.4% (inactive).
`CCN(CC)C(=O)CN(c1cccc(OC)c1)S(=O)(=O)c1ccc(C)cc1`: the inhibition was 94% (active).
Consider `Cc1ccc(NC(=O)C2CCCN(S(=O)(=O)c3c(C)noc3C)C2)c(C)c1` (configuration not stated), for which the inhibition was 8.4% (inactive).
